Results taken from PubChem BioAssay (NCATS).
Values joined by “and” are separate entries in the source; they are usually repeats but may differ in a detail not shown here. Equal values may be shown once. Records with an inconclusive call do not appear. Active and inactive are the calls of the source. Unless noted, calls come from the whole dose curve; as a rule, active = well fitted curve in the direction sought with a large enough effect; inconclusive = small, poorly fitted or top-dose-only effect, or another doubt; inactive = no such curve, though single readings can be large; an effect the other way counts as inactive or inconclusive.

Tests used:
[1] = Validation of Assay for Modulators of Lamin A Splicing (AID 1459; active = well fitted curve in the direction sought with a large enough effect in the signal ratio; the % refers to the signal ratio;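 note: cells exposed to compound for two days before reading; 0% is about no effect; ratio rise marks activators and ratio drop marks inhibitors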)
How it was run: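 Dual-reporter HeLa S3 line (lamin A-EGFP minigene, DsRed2) treated with compounds 48 hrs, 0.5% DMSO final. Endpoint: EGFP/DsRed2 total intensity ratio from laser-scanning microplate cytometry.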

[2] = biological target: DNA repair nuclease/redox regulator APEX1 (Homo sapiens) (UniProt P27695); test: qHTS Validation Assay for Inhibitors of the Human Apurinic/apyrimidinic Endonuclease 1 (APE1) (AID 1705; note: potency is the fitted concentration of half-maximal effect;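 for activity change, negative = inhibition: TAMRA fluorescence gain over two minutes as APE1 cuts a quenched THF abasic duplex; % is set by controls: 0 for no effect and ±100 for the full control effect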)
Chain of DNA repair nuclease/redox regulator APEX1 (Homo sapiens) (P27695 whole entry, looked up): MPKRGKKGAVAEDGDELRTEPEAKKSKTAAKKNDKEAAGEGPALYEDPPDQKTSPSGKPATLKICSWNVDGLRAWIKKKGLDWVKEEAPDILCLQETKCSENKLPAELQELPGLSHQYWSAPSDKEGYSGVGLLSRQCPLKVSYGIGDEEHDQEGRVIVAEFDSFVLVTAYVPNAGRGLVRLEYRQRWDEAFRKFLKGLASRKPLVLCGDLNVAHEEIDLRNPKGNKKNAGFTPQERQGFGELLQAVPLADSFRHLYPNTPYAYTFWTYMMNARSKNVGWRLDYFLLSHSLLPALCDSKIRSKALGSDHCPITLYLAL
How it was run: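 Substrate: 50 nM final fluorophore/quencher THF-abasic duplex. Enzyme preincubated with compounds 15 min, RT. Progress derived from fluorescence difference, third minus first kinetic read.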

[3] = Counterscreen for APE1 Inhibitors: Fluorescent Dye Displacement Validation Assay (AID 1707); note: potency is the fitted concentration of half-maximal effect;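 for activity change, negative = inhibition: plate controls were ThO with dsDNA and no compound for no effect and ThO without dsDNA for full effect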
How it was run: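 Endpoint fluorescence read at 480 nm excitation / 540 nm emission; DNA-binding compounds lower signal by displacing 250 nM Thiazole Orange from 50 nM dsDNA containing a tetrahydrofuran abasic site, Tris-HCl pH7.5 buffer with NaCl and MgCl2.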

[4] = biological target: Endonuclease 4 (Escherichia coli (strain K12)) (UniProt P0A6C1); test: Counterscreen for APE1 Inhibitors: qHTS Validation Assay for Inhibitors of Endonuclease IV (AID 1708); note: % is set by controls: 0 for no effect and ±100 for the full control effect
How it was run: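 Read-out: fluorescence rise (ex 525/em 598 nm) from incision of a TAMRA/BHQ-2 double-stranded THF abasic-site substrate (50 nM), measured kinetically; third-minus-first read difference gave reaction progress. Enzyme 2 nM.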

[5] = qHTS for differential inhibitors of proliferation of Plasmodium falciparum line 3D7 (AID 1876);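 note: parasite growth measured after three days of culture; 0% = vehicle wells and -100% = reference inhibitor wells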
[6] = qHTS for differential inhibitors of proliferation of Plasmodium falciparum line D10 (AID 1877);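 note: parasites grown with compound for 72 h before DNA staining; plate controls were vehicle wells for no effect and reference inhibitor wells for full effect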
[7] = qHTS for differential inhibitors of proliferation of Plasmodium falciparum line Dd2 (AID 1882); conditions: Potency: Plasmodium falciparum Dd2 proliferation inhibition;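 note: compound exposure of 72 h on infected erythrocytes; plate controls were DMSO vehicle for no effect and 0.29 µM artemisinin for full effect; nearly all actives have a fitted effect of over 65% in size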
How it was run: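 RBC culture, 0.3% parasitemia / 2.5% Hct final; cpd added by pin tool in DMSO; 72 h, 37 C, 5% CO2; lysis buffer + SYBR Green I, o/n RT dark; FI 485/535; norm. to artemisinin 0.29 uM and DMSO.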

[8] = qHTS for differential inhibitors of proliferation of Plasmodium falciparum line HB3 (AID 1886); conditions: Potency: Plasmodium falciparum HB3 proliferation inhibition;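 note: parasites grown with compound for 72 h before SYBR Green readout; plate controls were vehicle for no effect and reference inhibitor for full effect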
[9] = biological target: Ferritin light chain (Equus caballus) (UniProt P02791); test: qHTS Validation Assay for Identification of Novel General Anesthetics (AID 2323); note: % is set by controls: 0 for no effect and ±100 for the full control effect
Chain of Ferritin light chain (Equus caballus) (P02791 2-175 limits assumed): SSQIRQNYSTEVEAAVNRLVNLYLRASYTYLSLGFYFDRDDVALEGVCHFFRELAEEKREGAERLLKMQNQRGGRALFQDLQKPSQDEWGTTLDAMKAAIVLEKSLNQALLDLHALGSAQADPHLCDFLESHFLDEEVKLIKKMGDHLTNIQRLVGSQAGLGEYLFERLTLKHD
How it was run: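 Normalized fluorescence response, scaled between free 1-AMA and 1-AMA/apoferritin complex, fitted to a four-parameter Hill equation for concentration-effect values. Binding mix: 10 uM horse-spleen apoferritin, 50% saturated 1-AMA in PBS; read 380/535 nm after 10 min.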

[10] = biological target: ATP-dependent DNA helicase Q1 (Homo sapiens) (UniProt P46063); test: qHTS Validation Assay for Inhibitors of RecQ-Like Dna Helicase 1 (RECQ1) (AID 2353); note: potency is the fitted concentration of half-maximal effect;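 for activity change, negative = inhibition: plate controls were DMSO vehicle for no effect and enzyme-free control for full effect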
Chain of ATP-dependent DNA helicase Q1 (Homo sapiens) (P46063 whole entry, looked up): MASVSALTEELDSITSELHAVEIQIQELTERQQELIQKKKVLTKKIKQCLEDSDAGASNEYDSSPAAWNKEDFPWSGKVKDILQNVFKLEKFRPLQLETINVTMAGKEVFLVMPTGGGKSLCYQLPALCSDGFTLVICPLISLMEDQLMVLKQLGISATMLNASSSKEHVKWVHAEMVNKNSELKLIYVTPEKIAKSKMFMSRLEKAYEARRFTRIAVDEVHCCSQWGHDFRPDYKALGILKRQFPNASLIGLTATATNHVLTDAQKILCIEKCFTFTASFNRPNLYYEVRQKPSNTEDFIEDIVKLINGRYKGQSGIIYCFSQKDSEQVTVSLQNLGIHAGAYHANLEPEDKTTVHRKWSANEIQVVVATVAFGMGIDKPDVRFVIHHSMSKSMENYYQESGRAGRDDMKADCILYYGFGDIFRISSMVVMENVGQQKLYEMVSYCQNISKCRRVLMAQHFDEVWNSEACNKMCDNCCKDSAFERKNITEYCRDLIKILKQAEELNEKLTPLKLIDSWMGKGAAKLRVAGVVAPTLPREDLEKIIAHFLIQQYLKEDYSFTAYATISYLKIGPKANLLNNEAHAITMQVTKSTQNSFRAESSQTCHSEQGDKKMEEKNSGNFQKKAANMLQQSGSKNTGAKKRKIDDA
How it was run: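 RECQ1T1 50 nM; forked duplex (20 bp + 30-nt ss tails) 200 nM, ATP 2 mM final; pH 8.0, 2 mM MgCl2, 2.5 ug/ml poly(dI-dC); 15 min compound preincubation; discontinuous kinetic read over 2 h at RT.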

[11] = Validation screen for small molecules that induce DNA re-replication in MCF 10A normal breast cells (AID 463097); note: 0% is about no effect; nearly all actives have a fitted effect of over 60% in size
How it was run: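 Following 48 hr compound incubation (37 C, 5% CO2), MCF 10A cells receive Hoechst for 40 min at 37 C. Nuclei are then scanned (excitation 405 nm, emission 500-530 nm) for total fluorescence intensity.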

[12] = Quantitative high throughput screen for delayed death inhibitors of the malarial parasite plastid, 96 hour incubation (AID 488745); note: % is set by controls: 0 for no effect and ±100 for the full control effect; nearly all actives have a fitted effect of over 70% in size
How it was run: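 Two-generation (96 h) exposure of luciferase-reporter P. falciparum in erythrocytes, 2% hematocrit, 0.1% parasitemia final, 37 C, 5% CO2, RPMI 1640 with 0.5% Albumax. Growth inhibition scored by reduced luminescence.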

[13] = Quantitative high throughput screen for delayed death inhibitors of the malarial parasite plastid, 48 hour incubation (AID 488752); note: % is set by controls: 0 for no effect and ±100 for the full control effect; nearly all actives have a fitted effect of over 65% in size
How it was run: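 Cultures: infected erythrocytes at final 2% hematocrit and 0.1% parasitemia in Albumax-supplemented RPMI. Parasites express integrated firefly luciferase. Incubation with compound lasts 48 h before luminescent detection of remaining reporter activity.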

[14] = biological target: M-phase phosphoprotein 8 (Homo sapiens) (UniProt Q99549); test: qHTS Validation Assay for Inhibitors for MPP8 Chromodomain Interactions with Methylated Histone Tails (AID 488949);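 note: 50 nM MPP8 with 50 nM peptide preformed then compounds added for 30 min; AlphaScreen signal from MPP8 chromodomain bound to biotinylated H3K9me3 peptide; top concentration of the series differs between compounds; % is set by controls: 0 for no effect and ±100 for the full control effect; nearly all actives have a fitted effect of over 55% in size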
How it was run: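 Chemiluminescent proximity assay: histidine-tag capture via nickel acceptor beads, biotin peptide via streptavidin donor beads. Protein and peptide each at 50 nM, pH 7.4, with 30 min incubations at room temperature for complex formation, compound exposure and bead binding.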

[15] = biological target: Transient receptor potential cation channel subfamily V member 1 (Homo sapiens) (UniProt Q8NER1); test: HTS Assay for Compounds that Act as Enhancers of the Vanilloid Receptor 1 (AID 488979); note: 0% is about no effect
Chain of Transient receptor potential cation channel subfamily V member 1 (Homo sapiens) (Q8NER1 whole entry, looked up): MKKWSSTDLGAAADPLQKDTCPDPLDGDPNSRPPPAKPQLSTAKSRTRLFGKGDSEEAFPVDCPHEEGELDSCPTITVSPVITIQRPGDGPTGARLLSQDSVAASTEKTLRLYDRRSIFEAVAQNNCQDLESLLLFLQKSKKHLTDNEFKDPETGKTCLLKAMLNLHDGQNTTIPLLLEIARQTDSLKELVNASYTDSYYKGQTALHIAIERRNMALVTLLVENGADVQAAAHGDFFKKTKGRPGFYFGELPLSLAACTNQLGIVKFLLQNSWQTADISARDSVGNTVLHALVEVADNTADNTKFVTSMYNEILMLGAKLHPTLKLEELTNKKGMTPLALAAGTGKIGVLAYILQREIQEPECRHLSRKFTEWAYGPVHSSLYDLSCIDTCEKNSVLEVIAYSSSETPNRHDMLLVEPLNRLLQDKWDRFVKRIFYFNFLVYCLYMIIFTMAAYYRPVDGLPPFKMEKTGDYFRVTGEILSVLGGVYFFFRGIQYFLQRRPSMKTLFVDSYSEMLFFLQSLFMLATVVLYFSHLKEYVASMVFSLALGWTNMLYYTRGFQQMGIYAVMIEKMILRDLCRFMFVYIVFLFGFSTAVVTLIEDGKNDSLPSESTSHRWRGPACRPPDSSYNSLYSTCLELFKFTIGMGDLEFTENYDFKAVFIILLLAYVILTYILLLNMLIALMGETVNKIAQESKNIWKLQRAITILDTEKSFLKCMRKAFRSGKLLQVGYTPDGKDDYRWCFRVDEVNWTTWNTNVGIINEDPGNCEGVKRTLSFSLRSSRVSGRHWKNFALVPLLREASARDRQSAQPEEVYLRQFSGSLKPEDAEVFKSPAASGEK
How it was run: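 TRPV1 cells loaded with Fluo-8 calcium dye; compound added and Ca2+ signal (ex 480/em 520 nm) followed 3 min, then capsaicin at EC20 added and read 2 more min to detect enhancement.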

[16] = biological target: Thyrotropin receptor (Homo sapiens) (UniProt P16473); test: qHTS Assay for Antagonists of the Thyroid Stimulating Hormone Receptor (AID 488980); note: 0% is about no effect
Chain of Thyrotropin receptor (Homo sapiens) (P16473 whole entry, looked up): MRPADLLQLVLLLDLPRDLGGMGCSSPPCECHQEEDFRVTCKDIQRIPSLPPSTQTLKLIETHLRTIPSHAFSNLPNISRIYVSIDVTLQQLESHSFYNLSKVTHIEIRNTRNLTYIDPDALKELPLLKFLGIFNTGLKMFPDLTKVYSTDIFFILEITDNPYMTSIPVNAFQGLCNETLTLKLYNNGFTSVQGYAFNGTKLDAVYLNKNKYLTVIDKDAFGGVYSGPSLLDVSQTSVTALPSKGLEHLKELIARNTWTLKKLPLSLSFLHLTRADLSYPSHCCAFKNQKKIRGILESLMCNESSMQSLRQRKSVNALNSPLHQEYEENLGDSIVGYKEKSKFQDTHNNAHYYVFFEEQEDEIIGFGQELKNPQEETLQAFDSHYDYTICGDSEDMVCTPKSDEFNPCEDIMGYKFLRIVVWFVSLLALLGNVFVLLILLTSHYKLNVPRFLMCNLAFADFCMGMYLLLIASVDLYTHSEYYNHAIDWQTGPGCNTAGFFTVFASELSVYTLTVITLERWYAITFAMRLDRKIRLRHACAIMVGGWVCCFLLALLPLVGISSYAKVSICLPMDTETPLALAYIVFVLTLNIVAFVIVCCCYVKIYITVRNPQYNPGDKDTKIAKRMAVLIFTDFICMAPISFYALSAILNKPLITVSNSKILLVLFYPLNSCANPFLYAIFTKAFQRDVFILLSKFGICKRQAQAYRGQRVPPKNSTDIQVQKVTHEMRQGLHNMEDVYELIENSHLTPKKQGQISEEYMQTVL
How it was run: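 Inhibition of TSH-stimulated cAMP accumulation was quantified by homogeneous time-resolved FRET in TSHR-transfected HEK293 cells. Agonist: TSH, 4 nM final (EC80).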

[17] = biological target: Thyrotropin-releasing hormone receptor (Homo sapiens) (UniProt P34981); test: qHTS for Small Molecule Agonists and Allosteric Enhancers of Human TRH Receptor: Validation Screen for Agonists (AID 493127;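 active = calcium activation more than 3 SD above the typical response in the agonist read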;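 note: intracellular calcium rise by fluo-8 fluorescence before TRH EC20 addition; 0% is about no effect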); conditions: TRH receptor agonist cell assay; at 2 µM; stronger effect = higher value
Chain of Thyrotropin-releasing hormone receptor (Homo sapiens) (P34981 whole entry, looked up): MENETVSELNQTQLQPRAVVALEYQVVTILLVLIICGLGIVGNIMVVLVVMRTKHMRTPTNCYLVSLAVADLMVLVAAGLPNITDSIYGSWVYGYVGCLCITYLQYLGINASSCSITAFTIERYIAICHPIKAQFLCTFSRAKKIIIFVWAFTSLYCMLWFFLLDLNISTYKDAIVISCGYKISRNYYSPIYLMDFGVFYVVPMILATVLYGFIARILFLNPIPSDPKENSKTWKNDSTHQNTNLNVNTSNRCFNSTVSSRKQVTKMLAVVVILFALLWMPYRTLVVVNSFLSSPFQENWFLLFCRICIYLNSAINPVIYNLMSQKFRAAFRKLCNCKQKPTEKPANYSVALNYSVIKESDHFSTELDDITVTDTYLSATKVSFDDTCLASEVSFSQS
How it was run: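 Kinetic fluorescence assay of agonist-induced calcium release: overnight-plated TRHR cells, room-temperature fluo-8 loading, baseline then compound addition with per-second reads.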

[18] = biological target: Galactokinase (Homo sapiens) (UniProt P51570); test: qHTS Validation Assay for Inhibitors of Human Galactokinase (GALK) (AID 493189); note: 0% is about no effect
Chain of Galactokinase (Homo sapiens) (P51570 whole entry, looked up): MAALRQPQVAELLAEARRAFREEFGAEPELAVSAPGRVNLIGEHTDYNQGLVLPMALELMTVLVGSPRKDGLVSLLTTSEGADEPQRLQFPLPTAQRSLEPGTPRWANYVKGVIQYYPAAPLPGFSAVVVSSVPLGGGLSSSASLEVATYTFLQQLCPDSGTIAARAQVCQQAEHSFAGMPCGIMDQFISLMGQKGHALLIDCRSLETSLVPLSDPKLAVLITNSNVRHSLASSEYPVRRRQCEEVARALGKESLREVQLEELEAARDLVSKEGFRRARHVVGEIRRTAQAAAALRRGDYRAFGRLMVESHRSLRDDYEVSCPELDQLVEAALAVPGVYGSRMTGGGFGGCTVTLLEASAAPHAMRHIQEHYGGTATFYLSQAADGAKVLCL
How it was run: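 Enzyme activity is inferred from ATP consumption: human GALK phosphorylates galactose (100 uM) using 35 uM ATP for 1 h at room temperature, and luciferase-based Kinase-Glo Plus reports unconsumed ATP.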

[19] = biological target: Voltage-gated inwardly rectifying potassium channel KCNH2 (Homo sapiens) (UniProt Q12809); test: qHTS Assay for Small Molecule Inhibitors of the Human hERG Channel Activity (AID 588834);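 note: top concentration of the series differs between compounds; % is set by controls: 0 for no effect and ±100 for the full control effect; lower thallium flux fluorescence means stronger hERG block; nearly all actives have a fitted effect of over 50% in size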
Chain of Voltage-gated inwardly rectifying potassium channel KCNH2 (Homo sapiens) (Q12809 whole entry, looked up): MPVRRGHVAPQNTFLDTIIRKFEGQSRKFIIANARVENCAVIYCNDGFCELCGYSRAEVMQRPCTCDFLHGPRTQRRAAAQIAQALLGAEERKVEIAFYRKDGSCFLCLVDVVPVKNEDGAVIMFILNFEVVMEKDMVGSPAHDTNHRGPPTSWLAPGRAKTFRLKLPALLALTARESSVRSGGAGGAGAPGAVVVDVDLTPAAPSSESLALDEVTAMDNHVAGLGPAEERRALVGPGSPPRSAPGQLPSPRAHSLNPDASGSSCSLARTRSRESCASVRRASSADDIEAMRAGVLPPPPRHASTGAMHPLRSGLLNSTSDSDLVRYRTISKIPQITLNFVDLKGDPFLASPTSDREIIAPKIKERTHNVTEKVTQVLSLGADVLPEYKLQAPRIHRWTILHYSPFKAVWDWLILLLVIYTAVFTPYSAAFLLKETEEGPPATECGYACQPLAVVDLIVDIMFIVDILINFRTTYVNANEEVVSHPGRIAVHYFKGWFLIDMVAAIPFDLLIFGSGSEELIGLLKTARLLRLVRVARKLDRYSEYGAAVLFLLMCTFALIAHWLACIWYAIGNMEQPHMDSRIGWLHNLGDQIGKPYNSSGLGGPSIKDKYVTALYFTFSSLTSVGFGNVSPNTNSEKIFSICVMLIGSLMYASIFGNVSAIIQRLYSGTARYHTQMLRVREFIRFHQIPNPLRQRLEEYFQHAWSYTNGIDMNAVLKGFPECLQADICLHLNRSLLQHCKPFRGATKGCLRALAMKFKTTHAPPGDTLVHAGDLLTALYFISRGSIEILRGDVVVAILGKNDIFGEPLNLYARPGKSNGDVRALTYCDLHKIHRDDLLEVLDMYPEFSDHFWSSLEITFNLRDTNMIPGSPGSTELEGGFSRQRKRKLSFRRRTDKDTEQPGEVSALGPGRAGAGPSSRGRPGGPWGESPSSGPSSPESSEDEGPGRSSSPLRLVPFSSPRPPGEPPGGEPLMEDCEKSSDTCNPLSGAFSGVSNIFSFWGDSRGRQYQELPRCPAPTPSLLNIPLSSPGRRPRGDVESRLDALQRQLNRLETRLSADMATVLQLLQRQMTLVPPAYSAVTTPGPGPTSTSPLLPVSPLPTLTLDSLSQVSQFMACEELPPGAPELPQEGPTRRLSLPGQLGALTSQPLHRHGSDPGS
How it was run: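 Homogeneous FluxOR thallium flux assay using hERG-expressing U2OS cells (BacMam). Compound treatment about 10 minutes preceded stimulation; reduced fluorescence taken as channel block.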

[20] = qHTS Assay for Lipid Storage Modulators (AID 1519; calls by dose curve; for activity change, negative = inhibition: % is set by controls: 0 for no effect and ±100 for the full control effect); conditions: Drosophila S3 cells, BODIPY lipid droplet/cell ratio, laser cytometry, cells loaded with oleic acid; for activity change, negative = inhibition: at 57.5 µM (top of the series)
How it was run: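 Cells seeded at 5,000 per well were treated with compounds over a concentration series and loaded with oleic acid (400 uM, as added). Lipid droplet fluorescence (488 nm excitation, 500-530 nm channel) was read by laser-scanning cytometry and normalized to 20 uM Triacsin C.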

[21] = measured here: cell count channel max response
[22] = measured here: lipid channel max response

Nc1ncnc2c1ncn2[C@@H]1O[C@H](C(=O)NC2CC2)[C@H](O)[C@H]1O
inactive: outcome [1] | Potency [2] | Potency [3] | outcome [4] | Potency [5] | Potency [6] | Potency [7] | Potency [8] | outcome [9] | Potency [10] | outcome [11] | Potency [12] | Potency [13] | Potency [14] | outcome [15] | outcome [16] | activation [17] 1.12% | outcome [18] | Potency [19]

Cc1cn([C@H]2C[C@@H](N=[N+]=[N-])[C@@H](CO)O2)c(=O)[nH]c1=O
-8.16%: max response [20, 22]
-9.17%: max response [20, 21]
inactive: outcome [1] | activity change, negative = inhibition [20] 0.117% | Potency [2] | Potency [3] | outcome [4] | Potency [5] | Potency [6] | Potency [7] | Potency [8] | outcome [9] | Potency [10] | outcome [11] | Potency [12] | Potency [13] | Potency [14] | outcome [15] | outcome [18] | Potency [19]

OC[C@H]1O[C@@H](n2cnc3c(NCCc4ccccc4)ncnc32)[C@H](O)[C@H]1O
-25.2%: max response [20, 21]
inactive: outcome [1] | activity change, negative = inhibition [20] -0.874% | Potency [2] | Potency [3] | outcome [4] | Potency [5] | Potency [6] | Potency [7] | Potency [8] | outcome [9] | Potency [10] | outcome [11] | Potency [12] | Potency [13] | Potency [14] | outcome [15] | outcome [16] | activation [17] -0.5% | outcome [18] | Potency [19]
-26.1%: max response [20, 22]

NC(=S)c1ccc[n+]([C@@H]2O[C@@H](COP(=O)([O-])OP(=O)(O)OC[C@H]3O[C@@H](n4cnc5c(N)ncnc54)[C@H](OP(=O)(O)O)[C@H]3O)C(O)C2O)c1 (stereo partly drawn)
inactive: outcome [1] | Potency [2] | Potency [3] | outcome [4] | Potency [5] | Potency [6] | Potency [7] | Potency [8] | outcome [9] | Potency [10] | outcome [11] | Potency [12] | Potency [13] | outcome [15] | outcome [16] | activation [17] -0.0625% | outcome [18] | Potency [19]

N.N.N.N.N.N.N.N.N.N.N.N.N.N.O.O.[Cl-].[Cl-].[Cl-].[Cl-].[Cl-].[Cl-].[Ru].[Ru].[Ru]
45.1%: max response [20, 22]
inactive: outcome [1] | activity change, negative = inhibition [20] 3.46% | outcome [11] | Potency [12] | Potency [13] | outcome [15] | activation [17] 1.06% | outcome [18] | Potency [19]
active: Potency [2] 35.5 µM | Potency [3] 20 µM | Potency [10] 4.47 µM
40.4%: max response [20, 21]

CC(C)C1NC(=O)[C@H](CCCCN)NC(=O)[C@@H](Cc2c[nH]c3ccccc23)NC(=O)[C@H](Cc2ccc(O)cc2)NC(=O)[C@H](C)N(C)C(=O)[C@H](Cc2ccccc2)NC1=O (stereo partly drawn)
25.5%: max response [20, 21]
inactive: outcome [1] | activity change, negative = inhibition [20] 0.502% | Potency [2] | Potency [3] | outcome [4] | Potency [5] | Potency [6] | Potency [7] | Potency [8] | Potency [10] | outcome [11] | Potency [12] | Potency [13] | Potency [14] | outcome [15] | outcome [16] | activation [17] -0.438% | outcome [18] | Potency [19]
23%: max response [20, 22]

Nc1nc(Nc2ccccc2)nc2c1ncn2[C@@H]1O[C@H](CO)[C@H](O)[C@H]1O
-24.2%: max response [20, 22]
-25.4%: max response [20, 21]
inactive: outcome [1] | activity change, negative = inhibition [20] -0.104% | Potency [2] | Potency [3] | outcome [4] | outcome [9] | Potency [10] | outcome [11] | Potency [12] | Potency [13] | Potency [14] | outcome [15] | outcome [16] | activation [17] 0.938% | outcome [18] | Potency [19]

C[C@]12CCC(=O)C=C1CC[C@@H]1C2[C@@H](O)C[C@@]2(C)[C@H]1CC[C@]2(O)C(=O)CO (stereo partly drawn)
inactive: outcome [1] | activity change, negative = inhibition [20] 0.0073% and -1.01% | Potency [2] | Potency [3] | outcome [4] | Potency [5] | Potency [6] | Potency [7] | Potency [8] | outcome [9] | Potency [10] | outcome [11] | Potency [12] | Potency [13] | Potency [14] | outcome [15] | outcome [16] | activation [17] 1% | outcome [18] | Potency [19]
2.28% and 8.51%: max response [20, 21]
2.14% and 9.17%: max response [20, 22]

NCCNC(=O)c1ccc(Cl)cc1
0.461% and 25.8%: max response [20, 21]
inactive: outcome [1] | activity change, negative = inhibition [20] -0.17% and -0.521% | Potency [2] | Potency [3] | outcome [4] | Potency [5] | Potency [6] | Potency [7] | Potency [8] | outcome [9] | Potency [10] | outcome [11] | Potency [12] | Potency [13] | Potency [14] | outcome [15] | outcome [16] | activation [17] 0.625% | outcome [18] | Potency [19]
1.39% and 22.5%: max response [20, 22]

NC(=O)C1=CN(C2OC(COP(=O)(O)OP(=O)(O)OC[C@H]3O[C@@H](n4cnc5c(N)ncnc54)[C@H](OP(=O)(O)O)[C@H]3O)C(O)C2O)C=CC1 (stereo partly drawn)
-24.1%: max response [20, 21]
inactive: outcome [1] | activity change, negative = inhibition [20] -2.12% | Potency [2] | Potency [3] | outcome [4] | Potency [5] | Potency [6] | Potency [7] | Potency [8] | outcome [9] | Potency [10] | outcome [11] | Potency [12] | Potency [13] | Potency [14] | outcome [15] | outcome [16] | activation [17] -0.125% | outcome [18] | Potency [19]
-21.9%: max response [20, 22]
